Screening results deposited in PubChem BioAssay by National Center for Advancing Translational Sciences (NCATS).
GPT2 inhibitor: GPT2 alanine aminotransferase inhibition; Recombinant GPT2, coupled pyruvate oxidase/HRP Amplex Red fluorescence; Potency, µM (highest dose often 57.7 µM), for the others: top-dose activity change, negative = inhibition, usual class: inhibitors; 100,000 tested, 0.25% active; AID 1671188; active = well fitted inhibition curve with a large enough effect; inconclusive = small, poorly fitted or top-dose-only effect; note: % is set by controls: 0 for no effect and ±100 for the full control effect; nearly all actives have a fitted effect of over 60% in size
Target sequence (Q8TD30 whole entry, looked up): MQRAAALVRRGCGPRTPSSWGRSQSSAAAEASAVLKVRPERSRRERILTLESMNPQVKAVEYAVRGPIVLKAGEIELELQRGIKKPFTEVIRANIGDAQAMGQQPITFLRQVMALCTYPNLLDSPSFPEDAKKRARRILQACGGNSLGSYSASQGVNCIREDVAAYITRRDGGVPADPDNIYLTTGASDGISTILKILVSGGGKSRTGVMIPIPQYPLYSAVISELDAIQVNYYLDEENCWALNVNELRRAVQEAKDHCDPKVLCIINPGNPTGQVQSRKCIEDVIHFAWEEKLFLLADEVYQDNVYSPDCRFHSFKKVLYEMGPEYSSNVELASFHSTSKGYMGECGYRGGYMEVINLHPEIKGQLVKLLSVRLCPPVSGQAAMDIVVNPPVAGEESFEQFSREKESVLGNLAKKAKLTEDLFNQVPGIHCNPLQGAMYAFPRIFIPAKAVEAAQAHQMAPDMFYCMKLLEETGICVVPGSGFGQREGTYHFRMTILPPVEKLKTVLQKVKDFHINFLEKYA
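Fluorescence of coupled pyruvate oxidase/HRP/Amplex Red system (50uM Amplex, 30 min, dark) reports pyruvate formed by GPT2. Enzyme reaction: 10ng/uL GPT2, 2mM L-alanine, 250uM a-KG, 30 min room temperature, pH 7.5; 50uM AOA control.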
hNpr1 antagonist: blocks ANP-stimulated signaling of human Npr1 receptor; Potency, µM (series often up to 46.3 µM), inactives show at the top dose activity change, negative = inhibition, actives largely listed as inhibitors; HEK293 hNpr1 GloSensor cGMP, ANP-stimulated luminescence; P16066; 76,000 tested, 1.6% active; note: % is set by controls: 0 for no effect and ±100 for the full control effect; nearly all actives have a fitted effect of over 60% in size
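Compound pre-incubated 30 min at room temperature on GloSensor-loaded HEK293 cells stably carrying hNpr1 and the pGS-40F cGMP biosensor. Stimulation uses hNppA at 0.1 nM final; luminescence is taken at baseline and 20 min post-agonist.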
NPR1 antag cnf: confirmation of human Npr1 natriuretic peptide receptor antagonists; shares compounds with hNpr1 antagonist; HEK293 hNpr1 cGMP GloSensor luminescence, ANP-stimulated; Potency, µM (titrated, usually from 57.6 µM), for the others: at the top dose activity change, negative = inhibition, most hits filed as inhibitors; 1,400 tested, 76% active; AID 1347044; note: nearly all actives have a fitted effect of over 70% in size
Npr2 selectivity: selectivity test of Npr1 antagonists against human Npr2; shares compounds with hNpr1 antagonist; HEK293 hNpr2 GloSensor cGMP luminescence, CNP-stimulated; Potency, µM (series often up to 57.6 µM), without a hit: at the highest dose activity change, negative = inhibition, usual class: inhibitors; 1,400 tested, 67% active; note: nearly all actives have a fitted effect of over 70% in size
FLuc counter: FLuc enzyme inhibition, Npr1 counter-screen. shares compounds with hNpr1 antagonist. purified FLuc enzyme, luminescence, Km substrate. Potency, µM (highest dose often 57.6 µM), without a hit: at the top dose activity change, negative = inhibition, actives largely listed as inhibitors. 1,400 tested, 0.7% active. AID 1347047; active = well fitted inhibition curve with a large enough effect; inconclusive = small, poorly fitted or top-dose-only effect; note: 0% is about no effect
GloSensor cGMP: counter-screen for Npr1 antagonists: GloSensor control cell line; HEK293 GloSensor cGMP, SNP-stimulated, luminescence; 1,400 tested, 69% active; AID 1347051; shares compounds with hNpr1 antagonist; Potency, µM (titrated, usually from 57.6 µM), inactives show top-dose activity change, negative = inhibition, actives largely listed as inhibitors; note: % is set by controls: 0 for no effect and ±100 for the full control effect; nearly all actives have a fitted effect of over 70% in size
Starred values were filed as active, the others as inactive; [ ] = remark or other dose. Only a selection was taken, and hits are over-represented in it overall. Unless noted, calls come from the whole dose curve. Potency is the fitted concentration of half-maximal effect.

`COc1ccc(-n2cc(-c3ccnc(NCCC4CCCN4C)n3)cn2)cc1` (stereo not drawn) gave GPT2 inhibitor -6% and hNpr1 antagonist 0%.
`COc1ccc(C(=O)N2CCCN(c3cc(-c4ccc(Br)cc4)[nH]n3)CC2)cc1F` gave GPT2 inhibitor inconclusive, hNpr1 antagonist 11µM*, NPR1 antag cnf 22µM*, Npr2 selectivity 19µM*, FLuc counter -3% and GloSensor cGMP 15µM*.
Screening CCNc1ncc(C(=O)NC(C)c2cnn(-c3ccccc3C)c2C)cn1 (stereo not drawn) returned GPT2 inhibitor 4% and hNpr1 antagonist -24%.
For COc1ccc(C(=O)N2CCn3c(nn(-c4ccc(OC)cc4)c3=O)C2)cc1 the results were GPT2 inhibitor 0%.
CN(C)c1ccc(C(=O)NCC2CCN(c3cc(-c4ccccc4)[nH]n3)CC2)cc1 was read as GPT2 inhibitor -25% and hNpr1 antagonist -10%.
Screening O=C(C1CC1)N1CCCC(c2nc(C3CCOCC3)no2)C1 (stereo not drawn) returned GPT2 inhibitor inactive and hNpr1 antagonist 23%.
O=C(Nc1ccc(Cl)cc1)c1cc2n(n1)CC(c1ccc3c(c1)OCO3)OC2 (stereo not drawn) was read as GPT2 inhibitor inactive, hNpr1 antagonist 13µM*, NPR1 antag cnf 24µM*, Npr2 selectivity 22µM*, FLuc counter -15% and GloSensor cGMP 22µM*.
CCc1n[nH]c(CC2CCN(C(=O)COc3ccc(F)cc3)CC2)n1 was read as GPT2 inhibitor inactive and hNpr1 antagonist 5%.
COCC1CN(S(=O)(=O)c2cc(F)ccc2C)CC12CCNCC2 (stereo not drawn) was read as GPT2 inhibitor 1% and hNpr1 antagonist 1%.
CN(C)[C@@H]1CN(C(=O)c2ccc(F)cc2)CC[C@]1(O)c1ccccc1 was read as GPT2 inhibitor inactive and hNpr1 antagonist -4%.
`COc1ccc(NC(=O)N[C@H]2CO[C@H]3[C@@H]2OC[C@H]3OC(=O)Nc2ccc(OC)cc2)cc1` gave GPT2 inhibitor 3% and hNpr1 antagonist -2%.
COc1cc(O)cc(/C=C/c2cccc(O)c2)c1 was read as GPT2 inhibitor inactive.
Cc1ccc2nc3n(c2c1)[C@@H](CNCc1ccc2c(c1)OCO2)COC3 was read as GPT2 inhibitor -7%[88.5 µM], hNpr1 antagonist 25µM*, NPR1 antag cnf 35µM*, Npr2 selectivity 35µM*, FLuc counter 0%[86.2 µM] and GloSensor cGMP 31µM*.
For O=C(c1cccc(F)c1)N1CCN(c2cc(-c3ccc(Cl)cc3)[nH]n2)CC1 the results were GPT2 inhibitor -1%, hNpr1 antagonist inconclusive, NPR1 antag cnf 24µM*, Npr2 selectivity inconclusive, FLuc counter -5% and GloSensor cGMP inconclusive.
For O=C(NCc1ccc(F)cc1)[C@@H]1CCCN1c1nccc(Nc2ccccc2Cl)n1 the results were GPT2 inhibitor inactive.
Screening COc1ccc2ccc(OCc3nc(C(=O)N4CCC(NC(C)=O)CC4)co3)cc2c1 returned GPT2 inhibitor 4% and hNpr1 antagonist -23%.
